# Measurements: article PMC7862700, “An all-to-all approach to the identification of sequence-specific readers for epigenetic DNA modifications on cytosine”
# Assays:
# Test in all cases: DAPPL (digital affinity profiling via proximity ligation, sequencing); 10 mM Tris-HCl pH 7.5, 50 mM NaCl, 1 mM DTT, 4% glycerol, room temperature, 30 min; GST-TFs on glutathione beads, 16-mer random dsDNA library, 0.1% formaldehyde crosslink after washing; high values mean tight binding
# Settings in all cases: protein: recombinant; tags: N-terminal GST; dsDNA, one strand shown
# ELK1 = molecular target: T1, ELK1 (Homo sapiens, UniProt P19419 1-428)
# T1 sequence: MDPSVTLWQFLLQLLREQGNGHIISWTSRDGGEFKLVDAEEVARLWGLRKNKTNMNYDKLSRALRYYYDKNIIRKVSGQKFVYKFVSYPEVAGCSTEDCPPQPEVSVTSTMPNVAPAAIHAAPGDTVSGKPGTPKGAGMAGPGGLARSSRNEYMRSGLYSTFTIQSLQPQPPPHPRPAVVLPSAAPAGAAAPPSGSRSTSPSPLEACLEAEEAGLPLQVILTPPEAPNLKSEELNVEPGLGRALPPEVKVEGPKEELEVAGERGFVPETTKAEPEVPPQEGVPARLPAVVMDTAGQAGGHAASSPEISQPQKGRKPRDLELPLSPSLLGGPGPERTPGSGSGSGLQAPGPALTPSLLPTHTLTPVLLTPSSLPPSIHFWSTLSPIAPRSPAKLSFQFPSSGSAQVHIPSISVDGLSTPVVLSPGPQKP
# Procedure, shortened: (§1)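 A tag-only sample was pooled with DNA-barcoded human transcription factors that had been expressed in yeast as GST fusions and captured on glutathione beads. The pools were incubated for 30 min at room temperature with 200 nmole of a random double-stranded 16-mer DNA library in Tris/NaCl/DTT/glycerol buffer, then washed, crosslinked with 0.1% formaldehyde, proximity-ligated (BsaI/T4 ligase, 1 h, 37 °C), PCR-amplified and sequenced on an Illumina NextSeq500. Binding signal is each hexamer's read frequency for a factor divided by its frequency for the tag-only sample.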
# GABPA = molecular target: T2, GABPA (Homo sapiens, UniProt Q06546 1-454)
# T2 sequence: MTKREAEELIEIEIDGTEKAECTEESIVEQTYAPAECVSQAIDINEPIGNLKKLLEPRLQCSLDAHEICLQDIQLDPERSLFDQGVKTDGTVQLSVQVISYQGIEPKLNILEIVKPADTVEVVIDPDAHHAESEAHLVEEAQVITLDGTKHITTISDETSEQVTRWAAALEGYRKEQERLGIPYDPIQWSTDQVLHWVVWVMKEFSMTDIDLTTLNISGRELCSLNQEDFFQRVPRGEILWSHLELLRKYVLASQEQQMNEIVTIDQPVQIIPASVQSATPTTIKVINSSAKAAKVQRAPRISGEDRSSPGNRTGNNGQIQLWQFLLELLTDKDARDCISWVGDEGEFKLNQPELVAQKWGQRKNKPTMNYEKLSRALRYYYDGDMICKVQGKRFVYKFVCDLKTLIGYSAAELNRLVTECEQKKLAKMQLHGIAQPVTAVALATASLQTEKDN
# Procedure, shortened: as §1
# ERG = molecular target: T3, ERG (Homo sapiens, UniProt P11308 1-479)
# T3 sequence: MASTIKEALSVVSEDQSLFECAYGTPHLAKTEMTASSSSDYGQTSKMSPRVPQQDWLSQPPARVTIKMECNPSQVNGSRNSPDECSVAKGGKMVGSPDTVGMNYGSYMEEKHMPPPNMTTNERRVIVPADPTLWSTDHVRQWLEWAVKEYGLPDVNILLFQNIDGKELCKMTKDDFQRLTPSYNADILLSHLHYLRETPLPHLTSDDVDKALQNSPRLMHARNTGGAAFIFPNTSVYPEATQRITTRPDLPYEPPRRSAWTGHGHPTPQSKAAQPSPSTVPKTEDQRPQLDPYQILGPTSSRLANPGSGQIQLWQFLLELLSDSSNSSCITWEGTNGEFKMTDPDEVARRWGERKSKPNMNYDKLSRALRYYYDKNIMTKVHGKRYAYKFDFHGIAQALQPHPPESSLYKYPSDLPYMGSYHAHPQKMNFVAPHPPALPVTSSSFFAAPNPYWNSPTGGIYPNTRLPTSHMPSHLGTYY
# Procedure, shortened: as §1
# ELF1 = ELF1 (Homo sapiens, UniProt P32519 1-619)
# Procedure, shortened: as §1
# EHF = molecular target: T4, EHF (Homo sapiens, UniProt Q9NZC4 1-300)
# T4 sequence: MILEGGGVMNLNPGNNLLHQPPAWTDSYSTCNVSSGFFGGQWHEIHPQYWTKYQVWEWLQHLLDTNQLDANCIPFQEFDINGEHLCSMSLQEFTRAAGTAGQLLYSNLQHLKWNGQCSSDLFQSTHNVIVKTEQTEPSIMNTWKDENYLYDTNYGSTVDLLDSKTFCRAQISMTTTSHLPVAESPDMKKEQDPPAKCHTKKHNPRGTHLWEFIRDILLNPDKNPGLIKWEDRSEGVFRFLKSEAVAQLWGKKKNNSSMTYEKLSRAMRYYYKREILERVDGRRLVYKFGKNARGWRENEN
# Procedure, shortened: as §1
# SPIB = SPIB (Homo sapiens, UniProt Q01892 1-262)
# Procedure, shortened: as §1
# FEV = molecular target: T5, FEV (Homo sapiens, UniProt Q99581 1-238)
# T5 sequence: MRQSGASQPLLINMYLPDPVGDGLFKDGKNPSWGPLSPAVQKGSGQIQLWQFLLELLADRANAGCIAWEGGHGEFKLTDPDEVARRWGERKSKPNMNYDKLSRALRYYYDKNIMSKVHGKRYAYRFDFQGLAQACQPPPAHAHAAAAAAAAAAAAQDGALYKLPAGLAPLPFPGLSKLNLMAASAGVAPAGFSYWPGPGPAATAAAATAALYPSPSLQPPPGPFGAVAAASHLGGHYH
# Procedure, shortened: as §1
# ETV5 = ETV5 (Homo sapiens, UniProt P41161 1-510)
# Procedure, shortened: as §1
# ELF4 = ELF4 (Homo sapiens, UniProt Q99607 1-663)
# Procedure, shortened: as §1
# ELK4 = molecular target: T6, ELK4 (Homo sapiens, UniProt P28324-2 1-405)
# T6 sequence: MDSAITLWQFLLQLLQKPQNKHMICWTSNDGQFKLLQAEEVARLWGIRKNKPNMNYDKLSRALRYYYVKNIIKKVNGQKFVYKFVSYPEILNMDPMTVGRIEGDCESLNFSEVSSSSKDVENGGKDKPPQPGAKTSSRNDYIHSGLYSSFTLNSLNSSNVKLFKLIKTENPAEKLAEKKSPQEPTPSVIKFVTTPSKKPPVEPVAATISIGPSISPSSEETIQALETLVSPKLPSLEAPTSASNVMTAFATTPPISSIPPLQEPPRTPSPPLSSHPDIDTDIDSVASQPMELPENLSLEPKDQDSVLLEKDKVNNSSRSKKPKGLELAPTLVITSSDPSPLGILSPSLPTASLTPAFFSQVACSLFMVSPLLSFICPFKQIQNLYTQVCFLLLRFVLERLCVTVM
# Procedure, shortened: as §1
# ETV2 = molecular target: T7, ETV2 (Homo sapiens, UniProt O00321 1-342)
# T7 sequence: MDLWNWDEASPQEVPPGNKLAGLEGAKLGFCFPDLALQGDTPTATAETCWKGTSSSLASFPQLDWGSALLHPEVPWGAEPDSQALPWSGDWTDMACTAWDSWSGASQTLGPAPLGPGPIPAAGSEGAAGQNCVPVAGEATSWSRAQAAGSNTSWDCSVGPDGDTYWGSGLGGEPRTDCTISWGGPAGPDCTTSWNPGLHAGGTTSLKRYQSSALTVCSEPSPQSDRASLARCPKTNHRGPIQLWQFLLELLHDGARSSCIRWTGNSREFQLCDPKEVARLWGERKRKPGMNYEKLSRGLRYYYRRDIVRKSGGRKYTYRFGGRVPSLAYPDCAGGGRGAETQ
# Procedure, shortened: as §1
# ELF3 = molecular target: T8, ELF3 (Homo sapiens, UniProt P78545 1-371)
# T8 sequence: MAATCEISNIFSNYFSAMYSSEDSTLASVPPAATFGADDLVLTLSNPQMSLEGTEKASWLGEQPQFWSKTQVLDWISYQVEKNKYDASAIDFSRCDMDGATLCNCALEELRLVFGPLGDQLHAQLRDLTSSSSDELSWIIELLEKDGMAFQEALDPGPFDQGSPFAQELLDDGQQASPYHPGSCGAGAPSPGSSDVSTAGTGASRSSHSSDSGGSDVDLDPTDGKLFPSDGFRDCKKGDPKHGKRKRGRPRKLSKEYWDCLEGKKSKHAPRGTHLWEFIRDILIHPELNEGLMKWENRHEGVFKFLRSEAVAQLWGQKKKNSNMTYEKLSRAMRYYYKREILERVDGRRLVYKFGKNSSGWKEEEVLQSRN
# Procedure, shortened: as §1
# ETV1 = ETV1 (Homo sapiens, UniProt P50549 1-477)
# Procedure, shortened: as §1
# ERF = molecular target: T9, ERF (Homo sapiens, UniProt P50548 1-548)
# T9 sequence: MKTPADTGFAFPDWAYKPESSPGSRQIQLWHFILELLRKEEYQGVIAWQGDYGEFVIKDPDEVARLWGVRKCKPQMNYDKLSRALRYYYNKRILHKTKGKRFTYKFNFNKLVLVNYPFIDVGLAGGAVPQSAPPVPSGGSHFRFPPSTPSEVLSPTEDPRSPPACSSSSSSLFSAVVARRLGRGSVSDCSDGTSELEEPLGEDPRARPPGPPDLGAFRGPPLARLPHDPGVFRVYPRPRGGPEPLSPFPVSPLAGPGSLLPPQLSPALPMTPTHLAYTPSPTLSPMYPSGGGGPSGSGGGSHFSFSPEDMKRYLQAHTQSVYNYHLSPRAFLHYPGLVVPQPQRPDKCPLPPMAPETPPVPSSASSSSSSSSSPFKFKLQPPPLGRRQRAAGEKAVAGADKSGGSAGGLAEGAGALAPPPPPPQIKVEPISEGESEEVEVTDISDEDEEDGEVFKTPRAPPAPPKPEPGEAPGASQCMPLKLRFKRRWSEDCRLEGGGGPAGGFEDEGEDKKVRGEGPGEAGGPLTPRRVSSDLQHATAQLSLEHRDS
# Procedure, shortened: as §1
# ETV3L = molecular target: T10, ETV3L (Homo sapiens, UniProt Q6ZN32 1-361)
# T10 sequence: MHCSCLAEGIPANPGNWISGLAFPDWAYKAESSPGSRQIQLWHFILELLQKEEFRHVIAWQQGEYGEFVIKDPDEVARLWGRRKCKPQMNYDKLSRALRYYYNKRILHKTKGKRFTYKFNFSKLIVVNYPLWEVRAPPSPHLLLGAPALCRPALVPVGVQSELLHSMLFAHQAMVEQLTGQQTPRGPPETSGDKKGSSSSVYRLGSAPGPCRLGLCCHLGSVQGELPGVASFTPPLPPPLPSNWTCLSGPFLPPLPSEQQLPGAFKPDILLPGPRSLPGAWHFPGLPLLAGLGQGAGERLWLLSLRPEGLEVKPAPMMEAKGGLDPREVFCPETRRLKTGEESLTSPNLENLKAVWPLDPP
# Procedure, shortened: as §1
# ETS2 = molecular target: T11, ETS2 (Homo sapiens, UniProt P15036 1-469)
# T11 sequence: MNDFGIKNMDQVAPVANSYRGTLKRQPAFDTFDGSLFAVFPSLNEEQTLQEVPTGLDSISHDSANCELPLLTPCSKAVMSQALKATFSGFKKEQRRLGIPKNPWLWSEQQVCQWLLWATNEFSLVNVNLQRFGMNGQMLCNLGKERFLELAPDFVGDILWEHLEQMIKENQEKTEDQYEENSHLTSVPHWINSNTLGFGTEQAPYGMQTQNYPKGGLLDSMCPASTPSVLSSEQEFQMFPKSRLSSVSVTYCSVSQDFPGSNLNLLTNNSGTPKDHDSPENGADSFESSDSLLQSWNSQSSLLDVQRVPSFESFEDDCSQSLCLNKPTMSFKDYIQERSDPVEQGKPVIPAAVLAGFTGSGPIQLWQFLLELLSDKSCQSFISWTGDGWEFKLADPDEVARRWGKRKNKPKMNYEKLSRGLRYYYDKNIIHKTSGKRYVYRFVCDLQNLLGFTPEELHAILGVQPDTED
# Procedure, shortened: as §1
# SPDEF = molecular target: T12, SPDEF (Homo sapiens, UniProt O95238 1-335)
# T12 sequence: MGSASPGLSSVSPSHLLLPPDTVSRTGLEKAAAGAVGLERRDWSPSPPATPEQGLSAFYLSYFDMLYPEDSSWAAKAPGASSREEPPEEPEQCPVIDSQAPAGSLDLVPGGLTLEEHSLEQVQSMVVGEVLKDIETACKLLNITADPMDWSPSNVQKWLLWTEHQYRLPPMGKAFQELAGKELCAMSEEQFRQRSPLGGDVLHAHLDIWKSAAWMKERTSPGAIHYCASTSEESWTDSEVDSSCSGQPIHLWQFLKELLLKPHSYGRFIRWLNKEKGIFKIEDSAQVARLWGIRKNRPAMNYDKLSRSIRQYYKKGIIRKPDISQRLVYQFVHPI
# Procedure, shortened: as §1
# ETV3 = molecular target: T13, ETV3 (Homo sapiens, UniProt P41162-2 1-143)
# T13 sequence: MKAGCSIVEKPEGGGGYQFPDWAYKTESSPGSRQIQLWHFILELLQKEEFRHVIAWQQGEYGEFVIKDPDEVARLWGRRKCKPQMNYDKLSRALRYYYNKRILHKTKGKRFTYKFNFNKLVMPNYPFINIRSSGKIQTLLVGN
# Procedure, shortened: as §1
# ETV6 = ETV6 (Homo sapiens, UniProt P41212 1-452)
# Procedure, shortened: as §1
# Sequence of ETV6 (P41212 whole entry): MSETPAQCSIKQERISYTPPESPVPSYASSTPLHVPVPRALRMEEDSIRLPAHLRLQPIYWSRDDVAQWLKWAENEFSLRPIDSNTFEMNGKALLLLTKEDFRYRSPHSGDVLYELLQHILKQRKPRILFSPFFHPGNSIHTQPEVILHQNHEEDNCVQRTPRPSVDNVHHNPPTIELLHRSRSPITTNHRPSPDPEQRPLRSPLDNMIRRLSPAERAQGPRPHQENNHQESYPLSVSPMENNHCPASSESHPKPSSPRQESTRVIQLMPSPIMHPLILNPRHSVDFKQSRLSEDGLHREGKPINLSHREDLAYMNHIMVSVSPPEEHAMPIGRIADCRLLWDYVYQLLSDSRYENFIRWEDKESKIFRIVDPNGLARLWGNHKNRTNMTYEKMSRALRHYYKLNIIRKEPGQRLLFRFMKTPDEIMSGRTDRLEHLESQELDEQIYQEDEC
# Sequence of SPIB (Q01892 whole entry): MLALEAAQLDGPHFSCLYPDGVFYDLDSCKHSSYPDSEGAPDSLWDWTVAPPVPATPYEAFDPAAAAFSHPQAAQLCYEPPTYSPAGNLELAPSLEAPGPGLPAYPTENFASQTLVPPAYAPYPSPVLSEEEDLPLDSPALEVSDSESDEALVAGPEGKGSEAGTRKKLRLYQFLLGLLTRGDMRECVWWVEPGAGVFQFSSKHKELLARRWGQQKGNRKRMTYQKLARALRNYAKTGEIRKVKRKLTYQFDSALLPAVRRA
# Sequence of ELF1 (P32519 whole entry): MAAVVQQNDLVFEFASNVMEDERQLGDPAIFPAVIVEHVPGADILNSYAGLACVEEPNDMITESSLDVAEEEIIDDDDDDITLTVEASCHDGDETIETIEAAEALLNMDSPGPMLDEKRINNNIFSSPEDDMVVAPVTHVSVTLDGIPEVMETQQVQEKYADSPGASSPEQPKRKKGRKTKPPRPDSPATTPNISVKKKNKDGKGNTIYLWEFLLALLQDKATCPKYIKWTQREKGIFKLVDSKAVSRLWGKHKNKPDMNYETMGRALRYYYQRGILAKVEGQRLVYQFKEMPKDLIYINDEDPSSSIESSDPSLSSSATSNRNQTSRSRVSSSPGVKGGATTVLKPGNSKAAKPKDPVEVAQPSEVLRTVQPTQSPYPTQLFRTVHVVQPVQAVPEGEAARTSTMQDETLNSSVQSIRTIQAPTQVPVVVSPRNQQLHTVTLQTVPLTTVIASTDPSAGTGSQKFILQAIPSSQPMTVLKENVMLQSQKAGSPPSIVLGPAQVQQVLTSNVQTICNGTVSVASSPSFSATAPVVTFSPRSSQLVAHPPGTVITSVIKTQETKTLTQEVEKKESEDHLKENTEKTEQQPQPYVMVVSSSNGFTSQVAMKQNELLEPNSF
# Sequence of ETV1 (P50549 whole entry): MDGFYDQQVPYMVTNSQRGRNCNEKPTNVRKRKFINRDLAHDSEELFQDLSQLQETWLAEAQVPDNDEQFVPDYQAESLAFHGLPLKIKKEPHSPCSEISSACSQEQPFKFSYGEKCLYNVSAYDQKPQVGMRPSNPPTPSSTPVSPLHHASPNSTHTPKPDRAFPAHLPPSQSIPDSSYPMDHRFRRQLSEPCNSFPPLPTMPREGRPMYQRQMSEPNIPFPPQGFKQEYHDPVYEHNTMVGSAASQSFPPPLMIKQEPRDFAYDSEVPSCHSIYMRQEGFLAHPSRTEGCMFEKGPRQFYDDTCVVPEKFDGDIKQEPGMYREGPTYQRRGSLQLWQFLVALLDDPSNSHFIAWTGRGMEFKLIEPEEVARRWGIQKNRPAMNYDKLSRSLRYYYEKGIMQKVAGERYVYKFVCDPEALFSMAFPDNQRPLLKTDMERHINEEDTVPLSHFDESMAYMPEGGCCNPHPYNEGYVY
# Sequence of ETV5 (P41161 whole entry): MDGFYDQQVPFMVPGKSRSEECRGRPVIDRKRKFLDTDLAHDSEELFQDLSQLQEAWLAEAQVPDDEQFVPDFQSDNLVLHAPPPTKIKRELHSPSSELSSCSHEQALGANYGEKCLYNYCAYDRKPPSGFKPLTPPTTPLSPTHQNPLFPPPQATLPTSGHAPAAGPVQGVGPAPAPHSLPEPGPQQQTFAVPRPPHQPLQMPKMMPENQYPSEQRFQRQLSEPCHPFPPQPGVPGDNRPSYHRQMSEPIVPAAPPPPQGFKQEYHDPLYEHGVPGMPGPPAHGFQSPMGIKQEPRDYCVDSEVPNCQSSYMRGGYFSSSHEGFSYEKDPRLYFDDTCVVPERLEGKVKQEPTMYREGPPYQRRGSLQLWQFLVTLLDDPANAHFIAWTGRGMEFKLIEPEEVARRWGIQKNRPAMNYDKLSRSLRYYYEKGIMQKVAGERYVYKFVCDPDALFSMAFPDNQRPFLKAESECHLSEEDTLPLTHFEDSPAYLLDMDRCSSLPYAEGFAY
# Sequence of ELF4 (Q99607 whole entry): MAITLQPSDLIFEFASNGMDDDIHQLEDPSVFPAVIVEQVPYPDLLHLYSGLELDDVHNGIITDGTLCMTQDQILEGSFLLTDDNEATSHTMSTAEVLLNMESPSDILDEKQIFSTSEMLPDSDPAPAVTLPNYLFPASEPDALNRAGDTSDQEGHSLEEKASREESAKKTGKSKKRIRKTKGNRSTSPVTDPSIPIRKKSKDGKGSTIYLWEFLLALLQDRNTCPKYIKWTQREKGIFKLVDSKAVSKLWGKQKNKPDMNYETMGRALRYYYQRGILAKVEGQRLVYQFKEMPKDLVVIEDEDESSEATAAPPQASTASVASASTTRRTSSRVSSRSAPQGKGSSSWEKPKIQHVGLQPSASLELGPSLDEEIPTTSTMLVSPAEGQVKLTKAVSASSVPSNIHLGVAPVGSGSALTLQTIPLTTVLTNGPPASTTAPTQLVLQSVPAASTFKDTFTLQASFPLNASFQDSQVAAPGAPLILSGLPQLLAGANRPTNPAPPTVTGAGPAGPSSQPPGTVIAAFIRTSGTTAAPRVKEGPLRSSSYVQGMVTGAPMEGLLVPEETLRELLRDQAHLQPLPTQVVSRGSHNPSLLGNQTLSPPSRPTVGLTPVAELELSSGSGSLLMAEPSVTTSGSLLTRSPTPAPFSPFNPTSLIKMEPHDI
sequence,measurement,setting,value
CTAGCG,binding signal,ELK1,"1.12 fold enrichment (6-mer frequency, TF over GST control)"
same,binding signal,GABPA,"1.32 fold enrichment (6-mer frequency, TF over GST control)"
same,binding signal,ERG,"1.19 fold enrichment (6-mer frequency, TF over GST control)"
same,binding signal,ELF1,"1.11 fold enrichment (6-mer frequency, TF over GST control)"
same,binding signal,EHF,"1.18 fold enrichment (6-mer frequency, TF over GST control)"
same,binding signal,SPIB,"1.17 fold enrichment (6-mer frequency, TF over GST control)"
same,binding signal,FEV,"1.15 fold enrichment (6-mer frequency, TF over GST control)"
same,binding signal,ETV5,"1.22 fold enrichment (6-mer frequency, TF over GST control)"
same,binding signal,ELF4,"1.1 fold enrichment (6-mer frequency, TF over GST control)"
same,binding signal,ELK4,"1.16 fold enrichment (6-mer frequency, TF over GST control)"
same,binding signal,ETV2,"1.09 fold enrichment (6-mer frequency, TF over GST control)"
same,binding signal,ELF3,"1.05 fold enrichment (6-mer frequency, TF over GST control)"
same,binding signal,ETV1,"1.17 fold enrichment (6-mer frequency, TF over GST control)"
same,binding signal,ERF,"1.31 fold enrichment (6-mer frequency, TF over GST control)"
same,binding signal,ETV3L,"1.07 fold enrichment (6-mer frequency, TF over GST control)"
same,binding signal,ETS2,"1.18 fold enrichment (6-mer frequency, TF over GST control)"
same,binding signal,SPDEF,"1.1 fold enrichment (6-mer frequency, TF over GST control)"
same,binding signal,ETV3,"1.15 fold enrichment (6-mer frequency, TF over GST control)"
same,binding signal,ETV6,"1.08 fold enrichment (6-mer frequency, TF over GST control)"
